Potency and outcome data for seven compounds are collected here from PubChem BioAssay (Tox21).

“And” between values parts separate entries of the source, which are not always exact repeats. Equal entries are not always repeated. Inconclusive results are not listed. More than one record can exist for a structure, and the calls need not agree. The source made the active and inactive calls. Unless noted, calls follow the shape of the dose curve; as a rule, active = well fitted curve in the direction sought with a large enough effect in the repeat runs; inconclusive = weak or mixed curves; inactive = no such curve, though single readings can be large; an effect the other way counts as inactive or inconclusive.

Test [1] is described as follows: qHTS assay to identify small molecule antagonists of the androgen receptor (AR) signaling pathway using the MDA cell line in the presence of 0.5 nM R1881 - cell viability counter screen (AID 1259242). Also: nearly all actives have a fitted effect of over 45% in size. Also: potency is read from the fitted curve at half-maximal effect. In short, it runs like this:
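Live-cell protease fluorescence, CellTiter-Fluor, 30 min at 37C. Cells: MDA-kb2, 3,000/well, preincubated 5 hr. Compounds plus 0.5 nM R1881 final, 16 hr, 37C, 0% CO2.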
On the technique in general: Quantitative high-throughput screening tests each substance at several concentrations.

The target in test [2] is Estrogen receptor (Homo sapiens) (UniProt P03372). The test can be described thus: qHTS assay to identify small molecule antagonists of the estrogen receptor alpha (ER-alpha) signaling pathway using the BG1 cell line in the presence of 0.1 nM 17-beta-estradiol (AID 1259244). Also: nearly all actives have a fitted effect of over 50% in size. Also: potency is read from the fitted curve at half-maximal effect. In short, it runs like this: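 Luminescence after ONE-Glo (30 min, room temperature) measured ERE-luciferase activity in VM7Luc4E2 cells treated 22 h with compound and 0.1 nM final 17beta-estradiol as stimulator.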

Test [3] can be described thus: qHTS assay to identify small molecule phospholipidosis (PLD) inducers (AID 1259344; active = well fitted curve in the direction sought with a large enough effect; an effect the other way counts as inactive or inconclusive). Summed up:
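Cells (HepG2, 900 per well) attach for 4 h, receive LipidTOX Red and compound together, incubate 24 h at 37 C, are fixed 30 min with paraformaldehyde/Hoechst, then imaged at one site per well.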

Test [4] can be described thus: qHTS assay to identify small molecule HDAC inhibitors (AID 1259364).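 Also: wild-type HCT-116 cells with endogenous class I/II HDAC activity; top concentration of the series differs between compounds; nearly all actives have a fitted effect of over 45% in size.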 Summed up:
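HCT-116 (wild type), 1,500 cells/well, overnight; compound 2 hr 37C 5% CO2; HDAC-Glo I/II reagent 30 min RT; luminescence readout.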

The nature of test [5]: qHTS assay to identify small molecule HDAC inhibitors - cell viability counter screen (AID 1259365). Also: series mostly up to about 92 µM; nearly all actives have a fitted effect of over 50% in size. Summed up:
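Measured quantity is CellTiter-Glo luminescence from wild-type HCT-116 cells after compound incubation of 2hr at 37C, 5% CO2; reagent developed 30min at room temperature.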

A short description of test [6]: qHTS assay to identify small molecule agonists of the sonic hedgehog signaling (Shh) pathway - cell viability counter screen (AID 1259366). Also: nearly all actives have a fitted effect of over 50% in size. Also: potency is read from the fitted curve at half-maximal effect. Summed up:
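In quantitative high-throughput format, 3T3 Gli1-Luc cells were exposed to compounds for 24hr and multiplexed for viability using CellTiter-Fluor, incubated 1hr at 37C before the fluorescence read.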

Test [7] can be described thus: qHTS assay to identify small molecule antagonists of the sonic hedgehog signaling (Shh) pathway - cell viability counter screen (AID 1259367). Also: nearly all actives have a fitted effect of over 55% in size. Also: potency is read from the fitted curve at half-maximal effect. Summed up: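 Cytotoxicity was assessed in parallel with Shh reporter activity by measuring live-cell protease fluorescence (CellTiter-Fluor) in NIH/3T3 cells stably carrying Gli1-Luc, treated with compound under conditioned medium stimulation for 23 hr plus 1 hr reagent incubation.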

Test [8] can be described thus: qHTS assay to identify small molecule agonists of the sonic hedgehog signaling (Shh) pathway (AID 1259368; calls by dose curve;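 also: NIH/3T3-derived 3T3Gli1-Luc cells carrying a stable Gli1-driven firefly luciferase reporter; series mostly up to about 92 µM; nearly all actives have a fitted effect of over 15% in size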). In short, it runs like this: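 Read-out: firefly luciferase luminescence from a Gli1 response element reporter stably integrated in NIH/3T3-derived 3T3Gli1-Luc cells, measured 30 min at room temperature after reagent addition. Compound exposure lasted 24 hr at 37 C, 5% CO2.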

Test [9] is described as follows: qHTS assay to identify small molecule antagonists of the sonic hedgehog signaling (Shh) pathway (AID 1259369; calls by dose curve; also: nearly all actives have a fitted effect of over 45% in size; also: potency is read from the fitted curve at half-maximal effect). Summed up:
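Luminescence readout: firefly Luc under Gli1 response element in 3T3Gli1-Luc cells (NIH/3T3 clone). Antagonist mode, stimulation by conditioned medium; compound exposure 24hr at 37 C, 5% CO2.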

The nature of test [10]: qHTS assay to identify small molecule agonists of the androgen receptor (AR) signaling pathway in the presence of an antagonist - cell viability counter screen (AID 1259379). Also: nearly all actives have a fitted effect of over 25% in size. Also: potency is read from the fitted curve at half-maximal effect. Summed up:
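Viability counter screen: CellTiter-Fluor fluorescence, measured in the same wells as the luciferase read-out. MDA-kb2 cells, 3,000/well, with nilutamide at 3.0uM final and compounds at 15 concentrations, 16 hr at 37C, 0% CO2.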

A short description of test [11]: qHTS assay to identify small molecule agonists of the estrogen receptor beta (ER-beta) signaling pathway - cell viability counter screen (AID 1259380). Also: nearly all actives have a fitted effect of over 30% in size. Also: potency is read from the fitted curve at half-maximal effect. Summed up: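 Luminescence read-out (CellTiter-Glo, 30 min, room temp) taken in the same wells as the beta-lactamase reporter assay; ER-beta-UAS-bla HEK293T cells exposed to DMSO-dissolved compounds for 16 hr at 37C in 2% charcoal-stripped FBS medium.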

Test [12] can be described thus: qHTS assay to identify small molecule antagonists of the estrogen receptor beta (ER-beta) signaling pathway - cell viability counter screen (AID 1259382). Also: nearly all actives have a fitted effect of over 55% in size. Also: potency is read from the fitted curve at half-maximal effect. Summed up:
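Luminescent ATP read-out (CellTiter-Glo, 30 min, RT) taken in the same wells as the bla reporter assay. HEK293T ER-beta-UAS-bla cells in 2% charcoal-stripped FBS were exposed to compounds with 1nM E2 for 16 hr at 37C.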

The target in test [13] is Estrogen receptor (Homo sapiens) (UniProt P03372). The test can be described thus: qHTS assay to identify small molecule agonists of the estrogen receptor alpha (ER-alpha) signaling pathway in the presence of an antagonist (AID 1259383; calls by dose curve; also: nearly all actives have a fitted effect of over 15% in size; also: potency is read from the fitted curve at half-maximal effect; as to activation: top concentration of the series differs between compounds). Summed up:
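Luciferase luminescence (ONE-Glo, 30min at room temperature) measured in VM7Luc4E2 cells after 22hr compound exposure at 15 concentrations, with 10.0nM ICI-182,780 final present; cells express endogenous ER-alpha and carry four EREs upstream of luciferase.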

Test [14] can be described thus: qHTS assay to identify small molecule agonists or antagonists of the thyroid stimulating hormone receptor (TSHR) signaling pathway - wild type cell line counter screen (AID 1259384; calls by dose curve). In short, it runs like this: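 Wild-type HEK293 cells were plated 18 h at 37 C/5% CO2, pin-dosed with compound plus Ro20-1724 medium, held 30 min at room temperature, then given cAMP-d2 and anti-cAMP-cryptate; fluorescence was read after 1 h. Fifteen concentrations, triplicate.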

For test [15], the target named is Thyrotropin receptor (Homo sapiens) (UniProt P16473). The test can be described thus: qHTS assay to identify small molecule antagonists of the thyroid stimulating hormone receptor (TSHR) signaling pathway (AID 1259385; calls by dose curve; also: nearly all actives have a fitted effect of over 20% in size). Summed up: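 TSHR-HEK293 cells were plated and held 18 h at 37C/5% CO2, then given compound plus Ro20-1724 and stimulated with TSH at 1.5 ng/mL final. After 30 min at room temperature, cAMP was detected with cAMP-d2/anti-cAMP-cryptate (1 h) by fluorescence.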

Test [16] is described as follows: qHTS assay to identify small molecule agonists of the estrogen receptor alpha (ER-alpha) signaling pathway in the presence of an antagonist - cell viability counter screen (AID 1259386).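 Also: cells exposed to compounds for 22 h at 37 °C before the viability read; nearly all actives have a fitted effect of over 30% in size.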 Also: potency is read from the fitted curve at half-maximal effect. Summed up:
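Read-out: CellTiter-Fluor fluorescence after 1hr reagent incubation, measured in the same wells as the luciferase readout. VM7Luc4E2 cells were exposed to 15 compound concentrations with 10.0nM ICI-182,780 for 22hr at 37C.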

The target of test [17] is Estrogen receptor beta (Homo sapiens) (UniProt Q92731). The test can be described thus: qHTS assay to identify small molecule agonists of the estrogen receptor beta (ER-beta) signaling pathway (AID 1259377; active = well fitted activation curve with a large enough effect in the signal ratio in the repeat runs, not every such curve was filed as active; the % refers to the signal ratio). In short, it runs like this: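 Reporter cells (HEK293T, ER-beta-UAS-bla) receive compounds or DMSO after a 6 hr pre-incubation. They then incubate 16 hr at 37C/5% CO2, and fluorescence from LiveBLAzer B/G substrate is measured after 2 hours at room temperature.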

Test [18] shares this target. As to the kind of experiment: qHTS assay to identify small molecule antagonists of the estrogen receptor beta (ER-beta) signaling pathway (AID 1259378; active = well fitted inhibition curve with a large enough effect in the signal ratio in the repeat runs, not every such curve was filed as active; the % refers to the signal ratio; also: potency is read from the fitted curve at half-maximal effect). Summed up:
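ER-beta-UAS-bla HEK293T (GripTite) cells in 2% charcoal-stripped FBS medium were preincubated 6 hr at 37C, dosed with compound, then stimulated with 1 nM E2 (final) for 16 hr; beta-lactamase reporter read by B/G FRET fluorescence after 2 hr substrate loading.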

Test [19] addresses Androgen receptor (Homo sapiens) (UniProt P10275). As to the kind of experiment: qHTS assay to identify small molecule antagonists of the androgen receptor (AR) signaling pathway using the MDA cell line in the presence of 0.5 nM R1881 (AID 1259243). Also: nearly all actives have a fitted effect of over 50% in size. Summed up:
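MDA-kb2, MMTV-luc (AR/GR elements); 3,000 cells/well; cpd + 0.5 nM R1881 final; 16 hr 37C, 0% CO2; ONE-Glo 30 min RT; luminescence.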

For test [20] the target is unchanged. As to the kind of experiment: qHTS assay to identify small molecule agonists of the androgen receptor (AR) signaling pathway in the presence of an antagonist (AID 1259381; calls by dose curve; also: nearly all actives have a fitted effect of over 15% in size). In short, it runs like this:
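Luciferase read-out (ONE-Glo, 30min room temperature) in MDA-kb2 MMTV-reporter cells; agonist mode run in presence of AR antagonist nilutamide, 3.0uM final. Compounds tested as 15-point series, 16hr exposure at 37C, 0% CO2.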

Thyrotropin receptor (Homo sapiens), sequence (P16473 whole entry, looked up): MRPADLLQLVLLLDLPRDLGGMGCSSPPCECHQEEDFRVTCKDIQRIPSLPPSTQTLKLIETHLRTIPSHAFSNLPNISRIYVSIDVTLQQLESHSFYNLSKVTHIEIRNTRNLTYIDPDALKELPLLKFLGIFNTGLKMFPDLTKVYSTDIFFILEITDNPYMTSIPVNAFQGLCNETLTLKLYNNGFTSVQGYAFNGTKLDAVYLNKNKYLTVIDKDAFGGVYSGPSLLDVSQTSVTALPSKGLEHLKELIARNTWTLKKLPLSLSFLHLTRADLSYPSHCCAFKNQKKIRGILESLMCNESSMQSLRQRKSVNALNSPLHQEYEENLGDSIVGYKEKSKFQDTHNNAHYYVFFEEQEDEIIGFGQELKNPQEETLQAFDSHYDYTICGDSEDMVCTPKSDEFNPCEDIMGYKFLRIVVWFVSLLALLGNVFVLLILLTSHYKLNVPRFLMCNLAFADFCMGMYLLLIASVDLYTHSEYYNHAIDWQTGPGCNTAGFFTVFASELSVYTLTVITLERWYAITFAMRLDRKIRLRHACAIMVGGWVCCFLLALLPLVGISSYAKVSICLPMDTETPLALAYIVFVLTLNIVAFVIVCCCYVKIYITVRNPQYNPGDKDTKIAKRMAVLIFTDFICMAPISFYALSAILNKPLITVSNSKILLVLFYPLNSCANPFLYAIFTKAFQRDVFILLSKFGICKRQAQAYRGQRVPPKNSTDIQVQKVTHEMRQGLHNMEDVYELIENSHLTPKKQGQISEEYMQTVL
Estrogen receptor beta (Homo sapiens), sequence (Q92731 whole entry, looked up): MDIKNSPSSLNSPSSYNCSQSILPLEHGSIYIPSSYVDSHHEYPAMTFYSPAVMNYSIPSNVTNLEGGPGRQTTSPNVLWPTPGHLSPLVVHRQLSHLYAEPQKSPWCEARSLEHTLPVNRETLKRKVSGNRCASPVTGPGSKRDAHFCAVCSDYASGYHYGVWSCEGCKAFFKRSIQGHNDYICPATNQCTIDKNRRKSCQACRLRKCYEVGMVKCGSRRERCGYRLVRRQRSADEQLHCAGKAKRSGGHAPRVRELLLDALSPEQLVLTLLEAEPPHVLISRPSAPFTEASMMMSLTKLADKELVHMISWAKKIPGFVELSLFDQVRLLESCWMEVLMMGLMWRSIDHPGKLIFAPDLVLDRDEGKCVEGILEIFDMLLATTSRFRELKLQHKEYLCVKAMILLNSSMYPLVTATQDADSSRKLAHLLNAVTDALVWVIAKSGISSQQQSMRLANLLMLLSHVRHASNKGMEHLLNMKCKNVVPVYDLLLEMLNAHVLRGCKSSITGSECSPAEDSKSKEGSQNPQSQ
Androgen receptor (Homo sapiens), sequence (P10275 whole entry, looked up): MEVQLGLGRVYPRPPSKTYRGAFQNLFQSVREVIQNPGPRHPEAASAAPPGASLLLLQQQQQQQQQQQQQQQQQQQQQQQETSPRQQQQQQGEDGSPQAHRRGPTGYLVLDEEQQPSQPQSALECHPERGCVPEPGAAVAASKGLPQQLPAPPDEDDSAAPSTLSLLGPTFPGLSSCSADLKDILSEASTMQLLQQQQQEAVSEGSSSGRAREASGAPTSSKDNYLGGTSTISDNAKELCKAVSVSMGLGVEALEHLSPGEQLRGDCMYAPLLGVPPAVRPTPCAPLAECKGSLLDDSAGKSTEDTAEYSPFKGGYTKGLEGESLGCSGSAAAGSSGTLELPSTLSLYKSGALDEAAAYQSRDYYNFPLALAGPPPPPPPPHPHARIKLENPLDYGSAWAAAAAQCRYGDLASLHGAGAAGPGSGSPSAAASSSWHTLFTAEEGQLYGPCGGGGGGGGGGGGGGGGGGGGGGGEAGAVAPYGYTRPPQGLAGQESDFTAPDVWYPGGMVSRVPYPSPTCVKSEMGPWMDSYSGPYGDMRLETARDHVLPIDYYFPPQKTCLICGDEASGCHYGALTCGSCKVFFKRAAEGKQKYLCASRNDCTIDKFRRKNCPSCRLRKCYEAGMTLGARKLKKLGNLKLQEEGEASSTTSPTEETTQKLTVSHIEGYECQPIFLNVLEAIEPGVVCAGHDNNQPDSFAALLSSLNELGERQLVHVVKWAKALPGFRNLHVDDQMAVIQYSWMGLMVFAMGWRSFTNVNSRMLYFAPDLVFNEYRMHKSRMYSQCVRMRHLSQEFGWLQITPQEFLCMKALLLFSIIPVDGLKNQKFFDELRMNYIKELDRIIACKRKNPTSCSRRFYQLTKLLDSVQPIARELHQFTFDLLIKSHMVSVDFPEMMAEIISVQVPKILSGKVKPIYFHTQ
Estrogen receptor (Homo sapiens), sequence (P03372 whole entry, looked up): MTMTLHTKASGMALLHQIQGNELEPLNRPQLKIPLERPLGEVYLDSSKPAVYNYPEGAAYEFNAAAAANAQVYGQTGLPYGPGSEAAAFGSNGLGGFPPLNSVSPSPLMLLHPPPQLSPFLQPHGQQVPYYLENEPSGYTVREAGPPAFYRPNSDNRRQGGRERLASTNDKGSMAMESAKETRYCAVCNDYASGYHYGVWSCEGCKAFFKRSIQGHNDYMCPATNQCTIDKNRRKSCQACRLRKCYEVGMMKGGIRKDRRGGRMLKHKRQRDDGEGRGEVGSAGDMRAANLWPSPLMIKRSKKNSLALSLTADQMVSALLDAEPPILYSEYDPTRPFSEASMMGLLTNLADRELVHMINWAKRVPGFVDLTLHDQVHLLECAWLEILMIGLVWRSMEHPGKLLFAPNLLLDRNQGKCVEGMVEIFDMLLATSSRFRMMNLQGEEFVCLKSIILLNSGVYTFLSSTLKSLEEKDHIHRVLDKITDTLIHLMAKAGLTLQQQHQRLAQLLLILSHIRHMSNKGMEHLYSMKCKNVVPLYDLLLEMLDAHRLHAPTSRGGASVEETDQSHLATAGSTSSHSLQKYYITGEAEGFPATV

Turning to `CN1CCc2cccc3c2[C@H]1Cc1ccc(O)c(O)c1-3`, the Potency in [1] was 55 µM (active) and 22.8 µM (active); in [2], 49.1 µM (active) and 11.9 µM (active); in test [6], 27.6 µM (active) and 22.8 µM (active); in test [7], 30.9 µM (active) and 18.1 µM (active) and 21.1 µM (active); in test [9], 2.87 µM (active) and 18.8 µM (active); in [10], 55 µM (active) and 22.8 µM (active) and 26.6 µM (active). Besides, the Potency was 55 µM (active) and 20.4 µM (active) in test [11]; 30.9 µM (active) and 20.4 µM (active) and inactive in [12]; 49.1 µM (active) and 22.8 µM (active) and 26.6 µM (active) in test [16]. Moreover, the Potency result in [3], in [4], in test [5], in test [13], in test [14] and in test [15] was “inactive” each time. For the same compound, the compound was classed as inactive in [8].
Regarding `COc1ccc(C(Cl)=C(c2ccc(OC)cc2)c2ccc(OC)cc2)cc1`, the Potency result in [1], in [3], in test [4], in test [6], in [7] and in test [9] was “inactive” in each case. For the same compound, the Potency result in [17], in test [10], in [11], in test [12] and in test [16] was “inactive” each time. The Potency in test [2] is 2.72 µM (active) and 7.7 µM (active) and 2.11 µM (active); in [18], 433 nM (active) and 668 nM (active); in test [13] it was 15.3 µM (active) and 8.41 µM (active). For the same compound, the compound was classed as inactive in [8].
With `COc1cccc(O)c1O`, the Potency entry in test [1], in test [19], in test [2], in test [4], in [20] and in test [12] was “inactive” in each case. For the same compound, the Potency result in test [13] was “inactive”. For the same compound, the Potency is 63.5 µM (active) in test [6], 56.6 µM (active) in test [7], 8.97 µM (active) in test [9] and 56.6 µM (active) in test [11]. Further, the result in test [8] was inactive.
For `CCCc1cc(=O)[nH]c(=S)[nH]1`, the Potency entry in [1], in test [2], in test [3], in test [4], in test [6] and in [7] was “inactive” each time. For the same compound, the Potency result in test [9], in test [10], in [11], in test [12], in test [13] and in [14] was “inactive” in each case. Also, the Potency result in test [15] and in test [16] was “inactive” each time. In test [8], the compound was called inactive.
Turning to `CN(N=O)C(=O)N[C@@H]1[C@@H](O)[C@H](O)[C@@H](CO)O[C@@H]1O`, the Potency result in test [1], in test [2], in test [3], in test [4], in [5] and in test [6] was “inactive” each time. The Potency entry in test [7], in test [9], in [10], in test [11], in [12] and in [13] was “inactive” each time. The Potency result in test [14], in [15] and in [16] was “inactive” in each case. Besides, the result in test [8] was inactive.
With `O=S1(=O)OC(c2ccc(O)cc2)(c2ccc(O)cc2)c2ccccc21`, the Potency in test [1] is 27.3 µM (active) and 19.3 µM (active) and 10.6 µM (active); in test [2], 61.1 µM (active) and inactive; in [6], 27.3 µM (active) and 11.9 µM (active); in test [7] it was 21.7 µM (active) and 24.3 µM (active) and 11.9 µM (active); in [9], 27.3 µM (active) and inactive; in [10], 30.6 µM (active) and 19.3 µM (active) and 10.6 µM (active). For the same compound, the Potency in test [16] was 19.3 µM (active) and 17.2 µM (active) and 13.3 µM (active). For the same compound, the Potency entry in test [3], in [4], in test [5], in test [17], in test [18] and in [11] was “inactive” throughout. In addition, the Potency entry in test [12] and in [13] was “inactive” in each case. Also, the compound was classed as inactive in test [8].
For `CCOc1ccc(NC(C)=O)cc1`, the Potency result in test [1], in test [19], in test [2], in test [3], in [4] and in test [6] was “inactive” in each case. Moreover, the Potency result in test [7], in test [9], in test [17], in test [18], in test [10] and in [11] was “inactive” throughout. Further, the Potency result in test [20], in test [12], in [13], in [14], in [15] and in [16] was “inactive” in each case. For the same compound, the compound was classed as inactive in test [8].
